Compounds with a hit are over-represented: about 3.8% of the library has one in this group of screens.
S2 tox = Viability Counterscreen for Primary qHTS for Inhibitors of ATXN expression. S2 cells (HEK-293 line with an ATXN2-luciferase reporter) viability, CellTiter-Fluor protease fluorescence, 24 h. AID 651635, 2014. actives 0.49% (n = 400,000). Potency, µM (highest dose often 56.7 µM), most hits filed as cytotoxic; also: nearly all actives have a fitted effect of over 40% in size
A549 viability = Nrf2 qHTS screen for inhibitors: counterscreen for cytotoxicity; A549 ARE-Fluc cells, CellTiter-Fluor viability, 18-24 h; Potency, µM (series often up to 46 µM), for inactives: top-dose activity change, negative = cytotoxicity, actives largely listed as inhibitors; actives 0.16% (n = 390,000); AID 504648, 2011; also: % is scaled to controls: 0 for no effect and ±100 for the full control effect
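Cytotoxicity counterscreen: CellTiter-Fluor fluorescence was measured in A549 ARE_Fluc cells after 18-24 h of compound exposure in a concentration series. The subsequent BugLite luminescent read reports ARE-luciferase activity.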
HepG2 tox = qHTS for Inhibitors of TGF-b: Cytotox Counterscreen. HepG2 CAGA-GFP viability, ATP luminescence, 18 h. Potency, µM (series often up to 46.1 µM), without a hit: at the top dose activity change, negative = cytotoxicity, most hits filed as cytotoxic. actives 0.76% (n = 410,000). AID 588856, 2011
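HepG2 CAGA-GFP cells (1000/well, DMEM with 1% FBS) received compound, then TGF-beta at 500 pg/mL final, and were incubated 18 hours at 37 degrees C. Viability was read by CellTiter-Glo luminescence. Media-only wells were set as complete cell-killing and DMSO as no toxicity.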
TGFb inhibitor = qHTS for Inhibitors of TGF-b; actives 1.2% (n = 410,000); HepG2 CAGA-GFP TGF-b/SMAD3 reporter, GFP fluorescence, 18 h; TGF-beta stimulated, 500 pg/mL final; Potency, µM (doses to about 46.1 µM), for inactives: at the highest dose activity, negative = inhibition, hits mostly inhibitors; also: % is scaled to controls: 0 for no effect and ±100 for the full control effect; nearly all actives have a fitted effect of over 65% in size
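GFP signal (ex488/em500-530) from TGF-beta-stimulated HEPG2 CAGA-GFP cells, 500 pg/mL final, 18 h at 37 degrees C in DMEM plus 1% FBS, normalized to unstimulated and DMSO-stimulated controls.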
Nrf2 inh = Nrf2 qHTS screen for inhibitors; A549 ARE-Fluc reporter, luciferase luminescence, 18-24 h; Potency, µM (highest dose often 46 µM), inactives show top-dose activity change, negative = inhibition, actives largely listed as inhibitors; actives 2.1% (n = 360,000); AID 504444, 2011; also: % is scaled to controls: 0 for no effect and ±100 for the full control effect; nearly all actives have a fitted effect of over 60% in size
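A549 ARE_Fluc cells, 5000/well, 5% FBS OPTI-MEM; compounds in dose-response, 18-24 h at 37 °C/5% CO2; CellTiter-Fluor viability read (Ex 405/Em 525), then BugLite luciferase luminescence = Nrf2 activity.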
ATXN2 expr inh = Primary qHTS for Inhibitors of ATXN expression; HEK-293 ATXN2-luciferase reporter, luminescence, 24 h; Potency, µM (series often up to 57 µM), inactives show at the highest dose activity change, negative = inhibition, usual class: inhibitors; actives 0.72% (n = 360,000); also: % is scaled to controls: 0 for no effect and ±100 for the full control effect; nearly all actives have a fitted effect of over 55% in size
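ATXN2-luciferase reporter cells (luciferase flanked by upstream and downstream ATXN2 gene portions) were treated 24 h at 37 °C with compounds at up to 57 uM. SteadyGlo luminescence gave expression; GF-AFC fluorescence gave viability.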
* = called active by the depositor; i = inactive; ? = inconclusive; / = no result given. Calls follow the shape of the dose curve; as a rule, active = well fitted curve in the direction sought with a large enough effect; inconclusive = small, poorly fitted or top-dose-only effect, or another doubt; inactive = no such curve, though single readings can be large; an effect the other way counts as inactive or inconclusive. Potency is read from the fitted curve at half-maximal effect.

SMILES	S2 tox	A549 viability	HepG2 tox	TGFb inhibitor	Nrf2 inh	ATXN2 expr inh
O=C1CCCCC1Nc1ccc2ccccc2c1 (stereo unspecified)	i	?	-2.6%	-4.4%	18.4µM*	78.6%
Cc1cc(C)c(/C=C/c2onc(C)c2S(=O)(=O)N2CCC(C(=O)N3CCN(c4ccccc4)CC3)CC2)c(C)c1	/	5.6%	-2.8%	2.6%	/	/
CSc1ccccc1C(=O)N1CCN(c2cccc(Cl)c2)CC1	i	?	-47.2%	?	16.4µM*	-27.4%
CCOc1ccc(N(CC)C(=O)c2cc3c(s2)-c2ccc(Cl)cc2SC3)cc1	i	?	-19.9%	?	16.4µM*	7.9%
CC1CCC(C(C)C)C(OC(=O)CSc2nnc(N)s2)C1 (stereo unspecified)	i	1.7%	4.9%	2.7%	/	1.5%
CCN1C(=O)C(=O)N(CC(=O)Nc2ccccc2Oc2ccccc2)C1=O	i	4.4%	-2.6%	-1.3%	-27.1%	-11.5%
O=C(CN1C(=O)CC(c2ccccc2)Sc2ccccc21)Nc1cccc(Cl)c1 (stereo unspecified)	i	-19.0%	11.4%	9.2%	?	1.3%
COc1ccc2c(c1)c(CC(=O)Nc1ccc(C(C)=O)cc1)c(C)n2C(=O)c1ccc(Cl)cc1	?	?	-1.0%	-7.9%	23.1µM*	3.9%
COc1ccc(CCNC(=O)CN2C(=O)C(=O)N(C3CCCC3)C2=O)cc1OC	i	-3.8%	4.5%	11.2%	2.4%	2.1%
CCOc1ccc(N2CC(c3nc4ccccc4n3Cc3cccc(C)c3)CC2=O)cc1 (stereo unspecified)	?	-11.4%	-31.8%	?	?	?
CC1(C(=O)N/N=C/c2ccc([N+](=O)[O-])o2)CC1(Br)Br (stereo unspecified)	?	?	11.2µM*	11.2µM*	?	?
O=C(c1cc([N+](=O)[O-])ccc1Cl)N1CCN(c2ccc([N+](=O)[O-])cc2)CC1	i	?	-5.1%	0.0%	20.6µM*	-10.9%
CC(=O)c1ccc(Nc2nc(C(N)Cc3ccc(Cl)cc3)cs2)cc1 (stereo unspecified)	?	/	-79.9%	?	/	?
CC(=O)N/N=C/c1ccc([N+](=O)[O-])o1	i	/	/	/	/	-8.9%
NC(N)=N/N=C/c1ccc(OCc2ccc(Cl)cc2)cc1	31.6µM*	-1.7%	10µM*	?	?	?
CCn1nc(C)cc1C(=O)NC1CCCc2c1cnn2-c1ccc(C)c(C)c1 (stereo unspecified)	?	-13.3%	-5.6%	?	11.6µM*	-31.4%
COc1ccc(CNCC(O)(c2ccc(Cl)cc2)c2ccc(Cl)cc2)cc1OC	?	-4.7%	22.4µM*	?	?	?
Cc1ccccc1-n1cnc2c(sc3nc(N4CCOCC4)c4c(c32)CCCC4)c1=O	i	-17.2%	1.1%	16.0%	20.6µM*	?
Cc1cccc(NC(=S)NNc2ncc(C(F)(F)F)cc2Cl)c1	i	-3.5%	-36.6%	?	?	?
CC(C)N1C(=O)S/C(=C/c2ccc(Sc3nc4ccccc4[nH]3)o2)C1=O	i	?	-18.7%	20µM*	14.6µM*	?
CN(C)CCNc1cccc2sc3ccc(O)cc3c(=O)c12	i	/	-58.1%	4.47µM*	/	17.8µM*
Cc1ccc(C(=O)Nc2nc(-c3ccccn3)cs2)o1	?	1.3%	2.2%	?	-26.0%	/
C/C(=N\NC(=O)CSCc1ccc([N+](=O)[O-])cc1)c1ccccc1	/	10.7%	32.3%	-2.1%	?	-17.5%
O=C1[C@H](Cc2ccccc2)NC/C=C\C[C@H](c2ccc(Cl)cc2)N1Cc1ccc(Cl)cc1	/	/	-61.1%	?	/	/
CC(=O)C1=C(c2ccc(Br)cc2)N(C(C)=O)n2c(nnc2C2CCCCC2)S1	/	0.2%	8.2%	0.1%	/	/
SMILES	S2 tox	A549 viability	HepG2 tox	TGFb inhibitor	Nrf2 inh	ATXN2 expr inh
C#CCOCCOCCOCCNc1nc(N2CCN(C(=O)C([C@@H](C)CC)n3cc(C(N)Cc4ccc(O)cc4)nn3)CC2)nc(N2CCN(C(=O)[C@H](CCC(=O)O)n3cc(C(N)Cc4ccc(O)cc4)nn3)CC2)n1 (stereo partly specified)	i	-9.0%	30.5%	12.7%	-7.6%	-6.9%
Cc1cccc(NC(=O)CN2CCc3cc4c(cc3C2C)OCCCO4)c1 (stereo unspecified)	i	-16.8%	-15.3%	-26.7%	23.1µM*	-34.5%
COc1cc2c(NC3CCN(C)CC3)nc(N3CCCN(C)CC3)nc2cc1OCCCN1CCOCC1	/	/	-11.4%	10µM*	/	/
O=C(Nc1nc(-c2ccccc2)c(C(=O)c2ccccc2)s1)c1ccc(S(=O)(=O)N2CCCCC2)cc1	i	-18.6%	34.7%	-1.6%	14.6µM*	3.0%
CC(C)(C)S(=O)(=O)N1C[C@@H]2C(=CC[C@H]3C(=O)N(c4ccccc4)C(=O)[C@@H]23)[C@@H]1CCO	i	-1.1%	-10.0%	-11.5%	9.4%	-0.9%
C=CCn1c(C)cc(C(=O)Cn2nc(C(=O)O)c3ccccc3c2=O)c1C	?	-0.9%	-13.5%	10.9%	14.6µM*	-4.8%
CCN(CC)c1ncnc2c1cnn2-c1cc(Cl)ccc1C	?	2.2%	-9.5%	-10.2%	/	-18.4%
Cc1ccc(NC2=C/C(=N\S(=O)(=O)c3cccs3)c3ccccc3C2=O)c(C)c1	8.91µM*	18.4µM*	4.47µM*	2.51µM*	?	?
CC(=O)Nc1cc(O)c2nonc2c1O	/	6.51µM*	0.562µM*	0.562µM*	20.6µM*	/
COc1ccc(NS(=O)(=O)c2cccc(NC(=O)c3ccccn3)c2)cc1	i	?	-87.0%	?	?	/
Cc1ccc(Sc2ccc(N3CCC(C(=O)Nc4ccc(Cl)cc4)CC3)nn2)cc1	i	0.3%	-4.8%	-0.4%	12.6%	-3.7%
O=C(c1ccc(Cn2c(=S)[nH]c3ccccc3c2=O)cc1)N1CCN(c2ccccn2)CC1	i	-15.1%	-16.5%	?	?	15.8µM*
O=C(Nc1ncc(Cc2ccccc2)s1)C1CCN(C(=O)c2ccco2)CC1	/	-10.6%	-2.7%	2.6%	20.6µM*	/
COc1cc(NC(=O)c2cc3c(s2)-c2ccccc2OC3)cc(OC)c1OC	?	-10.7%	-54.8%	?	20.6µM*	?
CC(C)C(=O)NC(c1ccc(Cl)cc1Cl)c1ccc2cccnc2c1O (stereo unspecified)	?	?	-31.2%	?	13µM*	/
CC(C)(C)OC(=O)N1CCC(c2c(C(=O)NCc3ccc4c(c3)OCO4)cnn2-c2ccc(F)cc2F)CC1	/	-13.0%	-19.5%	12.6µM*	?	/
Cc1ccc(NC(=O)c2ccc(F)c(S(=O)(=O)NCCc3ccccc3)c2)cc1F	/	?	10µM*	11.2µM*	/	/
COc1ccc(NC(=O)/C=C/c2ccc(OC(F)F)cc2)cn1	i	-18.2%	5.1%	23.7%	18.4µM*	-22.7%
Cc1ccc(C)c2c1[nH]c1ccc([N+](=O)[O-])cc12	i	-16.9%	-25.1%	-6.5%	?	-26.3%
CC(C)(C)c1ccc(-c2cn(-c3ccc(Br)cc3)c3[n+]2CCCS3)cc1	i	-12.1%	-21.2%	10µM*	-27.2%	-21.9%
